Screening results: PubChem, National Center for Advancing Translational Sciences (NCATS)
JMJD2E inh: JMJD2E (human) inhibition; 230,000 compounds, 1.6% hits; JMJD2E catalytic domain, FDH-coupled NADH fluorescence (FDH is formaldehyde dehydrogenase); Potency, µM (titrated, usually from 57.1 µM), usual class: inhibitors; B2RXH2; active = well fitted inhibition curve with a large enough effect, not every such curve was filed as active; inconclusive = small, poorly fitted or top-dose-only effect, or another doubt; inactive = no such curve, though single readings can be large or run the other way; note: nearly all actives have a fitted effect of over 50% in size
BLM inh: Bloom syndrome helicase (human) inhibition; recombinant BLM DNA unwinding, fluorescence dequenching; Potency, µM (series often up to 56.1 µM), hits mostly inhibitors; 350,000 compounds, 0.2% hits; AID 2528; note: nearly all actives have a fitted effect of over 35% in size
L3MBTL1 block: L3MBTL1 (human) inhibition; Potency, µM (doses to about 57.1 µM), most hits filed as inhibitors; Q9Y468; AID 485360; AlphaScreen L3MBTL1–H3K9me1 peptide binding; 230,000 compounds, 0.66% hits; note: nearly all actives have a fitted effect of over 60% in size
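AlphaScreen proximity signal between nickel-chelate acceptor and streptavidin donor beads (final 10 ug/mL) reports binding of 50 nM L3MBTL1 to 75 nM biotin-H3 K9me1 peptide; complex incubated with compounds 30 min at room temperature; cefsulodin titration as control.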
RECQ1 inh-1: RECQ1 (human) helicase inhibition | 240,000 compounds, 0.54% hits | Potency, µM (top dose mostly 57.3 µM), most hits filed as inhibitors | RECQ1 DNA unwinding, red fluorescence kinetic read; note: nearly all actives have a fitted effect of over 30% in size
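RECQ1T1 50 nM; forked duplex (20 bp + 30-nt ss tails) 200 nM, ATP 2 mM final; pH 8.0, 2 mM MgCl2, 2.5 ug/ml poly(dI-dC); 15 min compound preincubation; discontinuous kinetic read over 2 h at RT.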
APE1 inh: inhibitors of human APE1 endonuclease; 350,000 compounds, 0.35% hits; Potency, µM (series often up to 65.8 µM), actives largely listed as inhibitors; P27695; AID 2517; recombinant APE1, TAMRA/BHQ-2 abasic DNA cleavage fluorescence; note: nearly all actives have a fitted effect of over 55% in size
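APE1 at 0.75 nM final was preincubated with compound 15 min at room temperature, then 50 nM double-stranded THF abasic-site substrate (5'-TAMRA/3'-BHQ-2) was added. Fluorescence (ex 525/em 598 nm) was read kinetically; third-minus-first read gave activity.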
RECQ1 conf: confirmation of human RECQ1 helicase inhibitors; shares compounds with RECQ1 inh-1; RECQ1 helicase DNA unwinding, fluorescence; Potency, µM (doses to about 229 µM), actives largely listed as inhibitors; 610 compounds, 28% hits; note: nearly all actives have a fitted effect of over 45% in size
RECQ1 ADP FP: displaces ADP in a fluorescence polarization counter-screen for RECQ1 hits | Potency, µM (doses to about 228 µM), usual class: inhibitors | shares compounds with RECQ1 inh-1 | 530 compounds, 27% hits | ADP fluorescence polarization displacement counterscreen; note: nearly all actives have a fitted effect of over 45% in size
RECQ1 inh-2: blocks human RECQ1 DNA unwinding; AID 504841; shares compounds with RECQ1 inh-1; recombinant RECQ1 DNA unwinding, red fluorescence; Potency, µM (series often up to 119 µM), actives largely listed as inhibitors; 1,100 compounds, 15% hits; note: nearly all actives have a fitted effect of over 50% in size
Numbers stand for hits; ! = a repeat was not active; [ ] = another dose, or the depositor's remark. The entries come from a sample that favours hits as a whole. Unless noted, calls come from the whole dose curve; as a rule, active = well fitted curve in the direction sought with a large enough effect; inconclusive = small, poorly fitted or top-dose-only effect, or another doubt; inactive = no such curve, though single readings can be large; an effect the other way counts as inactive or inconclusive.

`NC(=O)C1CCN(C(=O)CCNS(=O)(=O)c2ccccc2F)CC1` gave L3MBTL1 block inactive and APE1 inh inactive.
Screening Cc1noc(C)c1COc1ccc(C(=O)Nc2cccnc2)cc1 returned JMJD2E inh inactive, BLM inh inactive, L3MBTL1 block inactive, RECQ1 inh-1 0.891µM, APE1 inh inactive, RECQ1 conf 56.2µM, RECQ1 ADP FP 126µM and RECQ1 inh-2 inactive.
CCCCn1c(CNC(=O)C(C)(C)C)nc2ccccc21 was read as JMJD2E inh inactive, BLM inh inactive, L3MBTL1 block inconclusive, RECQ1 inh-1 inactive and APE1 inh inactive.
Screening O=C(CSc1ccc(-c2cccnc2)nn1)Nc1ccccc1F returned BLM inh inactive and APE1 inh inactive.
`Cc1ccc(-c2noc(C3CCCN(S(=O)(=O)c4ccc5ccccc5c4)C3)n2)o1` (centres undefined) gave JMJD2E inh inactive, BLM inh inactive, RECQ1 inh-1 inactive and APE1 inh inactive.
Screening CC(C)CC1=C/C(=C/c2ccc(-c3ccccc3)o2)C(=O)O1 returned JMJD2E inh inconclusive, BLM inh inactive, L3MBTL1 block inconclusive, RECQ1 inh-1 25µM, APE1 inh inconclusive and RECQ1 conf inconclusive.
For CCN(CC(=O)Nc1ccc(C(C)=O)cc1)CC(=O)Nc1ccccc1C(F)(F)F the results were JMJD2E inh inactive, BLM inh inactive, RECQ1 inh-1 inactive and APE1 inh inconclusive.
`CCCCc1cc(=O)oc2cc(C)c(CN3CCCC3)c(O)c12` gave JMJD2E inh inconclusive, BLM inh inconclusive, L3MBTL1 block inconclusive, RECQ1 inh-1 12.6µM, APE1 inh inactive, RECQ1 conf 20µM, RECQ1 ADP FP 50.1µM and RECQ1 inh-2 inconclusive.
COc1ccc(CCn2c(N)c(C(=O)NCc3ccco3)c3nc4ccccc4nc32)cc1OC was read as JMJD2E inh inconclusive, BLM inh inactive, L3MBTL1 block inactive, RECQ1 inh-1 inconclusive, APE1 inh inconclusive and RECQ1 inh-2 inactive.
O=C(CCCN1C(=O)/C(=C\c2cccs2)SC1=S)NNC(=O)c1cccnc1 was read as JMJD2E inh inactive, BLM inh inactive, L3MBTL1 block inactive, RECQ1 inh-1 2.82µM, APE1 inh inactive, RECQ1 conf inconclusive and RECQ1 ADP FP inactive.
For COc1ccccc1NC(=O)C12CC3CC(C1)CC(c1ccc(C)cc1)(C3)C2 the results were JMJD2E inh inactive, BLM inh inactive, L3MBTL1 block inactive, RECQ1 inh-1 31.6µM, APE1 inh inactive and RECQ1 inh-2 inactive.
Screening CC(C)c1ccc(NC(=O)CCNC(=O)Cn2cnc3ccccc3c2=O)cc1 returned BLM inh inactive and APE1 inh inactive.
`Cc1cc(N)c2ccccc2[n+]1CCCCCCCCCC[n+]1c(C)cc(N)c2ccccc21` gave JMJD2E inh inconclusive, BLM inh inactive, RECQ1 inh-1 inconclusive, APE1 inh inconclusive, RECQ1 conf inconclusive and RECQ1 ADP FP 22.4µM.
`CCC(=Nc1ccccc1OC)C1=C(O)CC(c2ccccc2)CC1=O` (centres undefined) gave JMJD2E inh inactive, BLM inh inactive, RECQ1 inh-1 inactive and APE1 inh inconclusive.
For CC[C@]12c3[nH]c4cc(CCC(=O)N(C)C)ccc4c3CCN1C(=O)[C@@H](CC(=O)NCCCN(C)C)C[C@@H]2C(=O)N1CCN(C(=O)C2CC2)CC1 the results were L3MBTL1 block inactive and APE1 inh inactive.
`Cc1cc(C)n(-c2nc3ccccc3s2)n1` gave JMJD2E inh inactive, BLM inh inactive, L3MBTL1 block inactive, RECQ1 inh-1 inactive and APE1 inh inactive.
`N=C(N)c1ccccc1` gave JMJD2E inh inactive, BLM inh inactive, RECQ1 inh-1 14.1µM!, APE1 inh inactive, RECQ1 conf inactive and RECQ1 ADP FP inactive.
`O=C(N[C@H]1C/C=C\C[C@@H](CC(=O)N(CCO)Cc2ccccc2)C(=O)N2CCC[C@H]2COC1=O)OCC1c2ccccc2-c2ccccc21` gave L3MBTL1 block inactive and APE1 inh inactive.
Screening O=C1CC(=O)CC(c2ccccc2Cl)C1 returned JMJD2E inh inactive, BLM inh inactive, L3MBTL1 block inactive, RECQ1 inh-1 inconclusive, APE1 inh inactive and RECQ1 inh-2 inactive.
`O=C(CSc1ncn[nH]1)c1ccc2c(c1)OCCO2` gave JMJD2E inh inconclusive, BLM inh inactive, L3MBTL1 block inactive[11.4 µM], RECQ1 inh-1 inactive and APE1 inh inactive.
CC1(C)N=C(c2ccc(Cl)cc2)C(=O)N1 was read as JMJD2E inh inactive, BLM inh inactive, L3MBTL1 block inactive, RECQ1 inh-1 35.5µM, APE1 inh inactive and RECQ1 inh-2 inconclusive.
`COc1ccc(N=C2NC(=O)/C(=C\C=C\c3ccco3)S2)cc1` gave JMJD2E inh inconclusive, BLM inh 17.8µM, L3MBTL1 block 31.6µM, RECQ1 inh-1 inconclusive, APE1 inh inconclusive and RECQ1 inh-2 inconclusive.
`O=C(O)CCCCCn1c(SCC(=O)Nc2ccc(F)cc2)nc2ccsc2c1=O` gave JMJD2E inh inactive, BLM inh inactive, RECQ1 inh-1 inactive, APE1 inh inactive, RECQ1 conf inactive and RECQ1 ADP FP inactive.
`O=c1/c(=C/c2ccccn2)sc2nc3ccccc3n12` gave JMJD2E inh inactive, BLM inh inactive, L3MBTL1 block inactive, RECQ1 inh-1 inactive and APE1 inh inactive.
For CCCCCOc1ccc(C(O)C(CN2CCOCC2)c2ccccc2)cc1 (centres undefined) the results were BLM inh inactive, L3MBTL1 block inactive and APE1 inh inactive.
`NS(=O)(=O)c1ccc(NC2=CC(=O)C(=O)c3ccccc32)cc1` gave BLM inh inconclusive, L3MBTL1 block inconclusive and APE1 inh inactive.
`CCOC(=O)c1sc(=NC(=O)c2cccc(Br)c2)n(C)c1C` gave BLM inh inactive and APE1 inh inactive.
For COC(=O)CCC(=O)OC1(C)C(=O)C2=COC(c3ccc(OC)cc3)=CC2=C(Br)C1=O (centres undefined) the results were JMJD2E inh inactive, BLM inh inactive, RECQ1 inh-1 inconclusive, APE1 inh inconclusive and RECQ1 inh-2 56µM.
Screening Cc1ccc(C=C2C(=O)c3ccccc3C2=O)s1 returned JMJD2E inh inactive, BLM inh inactive, RECQ1 inh-1 14.1µM, APE1 inh inactive, RECQ1 conf inconclusive and RECQ1 ADP FP inactive.
